High-throughput results (PubChem BioAssay)
The entries come from a sample that favours hits as a whole.
S aureus helic – blocks Staphylococcus aureus DNA helicase | inhibition, % (test concentration not listed) | 120,000 tested, 0.05% active | AID 485395 | purified S. aureus helicase, fluorescence unwinding assay; in the data active means inhibition above about 25%, passing the limit was not always enough;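 further: 0% = mean of negative control wells and 100% = mean of positive control wells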
Sa growth inh – blocks Staphylococcus aureus growth. S. aureus RN4220 growth, OD600, 20 h, 42 °C; active compounds read low. relative growth, % (concentration not given with the values). 170,000 tested, 0.53% active;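 active means relative growth at most 50% at the other temperature and 20+ points below 30 °C, or under 10% at both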
* marks the source's active call; other numbers are inactive results; / = no result given.

SMILES | S aureus helic | Sa growth inh
CC(C)N(Cc1ccccc1)C(=O)c1cccs1 | / | 87
CC(=O)NCCC(=O)Nc1ccc(-c2cn3ccsc3n2)cc1 | 7 | 89
CCOC(=O)c1ccccc1NC(=O)N1CCc2c(sc(C)c2CC)C1c1ccccc1 (stereo not given) | / | 107
CS(=O)(=O)c1scc(-c2cccs2)c1C#N | / | 104
O=C(O)c1ccccc1C(=O)Nc1ccc(OC(F)F)cc1 | -10 | 95
Cc1ccc(C2=NN(C(=O)COC(=O)Cn3nc(-c4ccccc4)oc3=O)C(c3ccco3)C2)cc1 (stereo not given) | 11 | 84
COc1ccc(/C=N/N2CCN(C)CC2)cc1 | 3 | 106
CCOc1ccc2ccccc2c1C=C1C(=O)N(C)C(=S)N(C)C1=O | 12 | 89
CCCCN(CC)S(=O)(=O)c1ccc(C(=O)Nc2nnc(COC)o2)cc1 | -3 | -0.5*
Cc1c(CN(C)C)c2c(n1Cc1ccccc1)C(=O)c1ccc(Br)cc1-2 | 14 | 93
Cc1occc1-c1nnc(SCC(=O)N(Cc2ccccc2)C(C)(C)C)n1C | -12 | 94
COc1ccc(N2CCN(c3ccccn3)CC2)cc1 | 9 | 71
CC(=O)N1C(c2ccccc2)SC(C)(C)C1C(=O)O (stereo not given) | / | 91
COCc1cc(=O)n2[nH]cc(-c3ccc(Cl)cc3)c2n1 | 17 | 113
C[C@H]1COc2c(N3CCN(C)CC3)c(F)cc3c(=O)c(C(=O)O)cn1c23 | / | -0.5*
Cn1c2ccc(F)cc2c2nc3n(c(=O)c21)CCS3 | -3 | 96
CN1C(=O)/C(=C/c2cccc(Cl)c2)Sc2ccc(C(=O)N3CCCCC3)cc21 | -3 | 92
CN(C(=O)CSc1nc(N)nc(N)n1)C1CCCc2ccccc21 (stereo not given) | -10 | 89
CCN(CC)S(=O)(=O)c1ccc(Cl)c(C(=O)Oc2ccc(C)cc2-n2nc3ccccc3n2)c1 | 7 | 92
CCCN(CCC)S(=O)(=O)c1ccc(C(=O)Nc2nnc(-c3cccc(OC)c3)o2)cc1 | -21 | 0.1*
O=C(CCN1C(=O)c2ccccc2C1=O)Oc1cccc2cccnc12 | -8 | -0.6*
CC(C)C(NC(=O)c1ccccc1F)C(=O)O (stereo not given) | -14 | 129
O=C(c1csc(-c2ccccc2)n1)N1CCN(S(=O)(=O)c2ccc3c(c2)OCCCO3)CC1 | 11 | 107
Oc1ccc2ccccc2c1CN1CCCC(C(F)(F)F)C1 (stereo not given) | 5 | 96
FC(F)Sc1ccc(N=C=S)cc1 | 3 | -0.8*
SMILES | S aureus helic | Sa growth inh
CCCCN1C(C(=O)c2ccccc2)=C(OC(C)=O)c2ccccc2S1(=O)=O | / | -0.5*
O=C(CSCC(=O)N1CCCC1)Nc1nc(-c2cccs2)cs1 | 7 | 105
S=c1n(-c2ccccc2)cnn1CN1CCN(c2ccccn2)CC1 | 5 | 73
Cc1[nH]c2ccccc2c1C(c1ccncc1)N1CCN(C)CC1 (stereo not given) | -27 | /
CC1=NN(c2cccc(C(F)(F)F)c2)C(=O)C1 | -5 | 0.4*
Cc1c(Sc2ccc(Cl)cc2)cnn1C(=O)Nc1cccc(C(F)(F)F)c1 | / | 4.5*
O=C1c2ccccc2C(=O)c2c1oc1c3c(ccc21)OCN(Cc1ccccc1)C3 | 4 | 106
O=C(COC(=O)Cc1coc2ccc3ccccc3c12)Nc1nnc(-c2ccccc2)o1 | -9 | 0.1*
Cc1[nH]c2ccccc2c1C(c1cccs1)N1CCN(c2ccccc2)CC1 (stereo not given) | 19 | 0.0*
COc1ccc(C(=O)CC(=O)c2ccccc2O)cc1 | 16 | 87
CCN1CCCC1CNC(=O)c1ccc2c(c1)N(Cc1cccc(Cl)c1)C(=O)c1ccccc1S2=O (stereo not given) | -5 | 96
CS(=O)(=O)c1nc(Oc2cccc(C(F)(F)F)c2)cc(Oc2cccc(C(F)(F)F)c2)n1 | 8 | 32*
COc1ccccc1C(=O)Nc1sc2c(c1C(N)=O)CCC2 | 6 | 111
Cn1c(SCCS(=O)(=O)c2ccc(OC(F)(F)F)cc2)nnc1C(F)(F)F | / | 85
Cc1cc(N2CCCCC2)nc(N2CCOCC2)n1 | -6 | 113
CC1CCCCN1S(=O)(=O)c1ccc(CN2C(=O)c3cccnc3C2=O)cc1 (stereo not given) | 11 | 114
Cc1cccc(-n2c(SCC(=O)NC3(C#N)CCCC3)nc3ccccc3c2=O)n1 | 8 | 78
O=c1nc2n(c3sc4c(c13)CCCC4)Cc1ccccc1C2 | -148 | 69
O=C(O)c1ccc(O)c(SCN2CCCCC2)c1 | -3 | 4.1*
CCc1ccc(OCC(=O)c2c(O)c3ccccc3oc2=O)cc1 | 32 | 4.4*
CC1CC2=C(NC(=S)NC2c2ccc(Cl)cc2)/C(=C/c2ccc(Cl)cc2)C1 (stereo not given) | 4 | 96
Cc1cc(=O)[nH]c(SCC(=O)Nc2ccc(Br)cc2)c1C#N | 0 | 7.7*
N#CC(C(=O)Cc1cccs1)c1ccccn1 (stereo not given) | 11 | /
N#CC1=C(CBr)NC(CBr)=C(C#N)C12CCCCC2 | 48* | 131
O=C(CC(Sc1ccc(Br)cc1)C(=O)O)c1ccc(Cl)cc1 (stereo not given) | 12 | 2.0*
SMILES | S aureus helic | Sa growth inh
CNC(=S)Nc1cccc(C(F)(F)F)c1 | 11 | 114
NC(=O)Cn1cc(F)c(=O)[nH]c1=O | 15 | 90
CCN(CC)c1ccc(C=C2C(=O)c3ccccc3C2=O)c(OC)c1 | -97 | 98
N#C/C(=C\c1ccc(N2CCCC2)o1)c1ccccc1 | -134 | 77
Cc1nc2scc(-c3cccs3)c2c(=S)[nH]1 | 2 | 73
O=C(CC(=O)c1ccccc1O)c1ccc(Cl)cc1 | -2 | 1.1*
CSc1cccc(-c2nnc(NC(=O)c3ccc4c(c3)OCCO4)o2)c1 | / | 7.7*
Cc1c(S(=O)(=O)c2ccc(Cl)cc2)csc1C(=O)N(Cc1ccccc1)Cc1cccnc1 | / | 102
O=C(CN1C(=O)/C(=C/c2ccccc2F)Oc2ccccc21)N1CCCC1 | 5 | 80
O=C(Nc1nnc(C(F)(F)F)s1)c1ccccc1 | 13 | 55
O=C(O)c1cccc(Oc2cccc(C(F)(F)F)c2)c1 | 7 | 118
c1ccc(-c2cnc3nonc3n2)cc1 | 14 | 0.8*
CC1CCCCN1S(=O)(=O)c1ccccc1C(=O)O (stereo not given) | -1 | 125
Cn1cnc2c1c(=S)[nH]c(=O)n2Cc1ccccc1 | 7 | 79
O=C(CCn1ccnc1)OCc1ccccc1 | 17 | 106
COC(=S)Nc1cccc(C(F)(F)F)c1 | / | 94
O=C1CS/C(=N/c2nc(-c3ccccc3)cs2)N1 | 9 | 105
CCN1CCN(C(=O)c2cccc(Nc3nc4ccccc4n4cnnc34)c2)CC1 | -22 | 96
CCCN(CCC)C(=O)Cn1c(=O)n(-c2ccc(Cl)cc2)c(=O)c2c3c(sc21)CCC3 | 9 | 100
Cc1onc(-c2c(Cl)cccc2Cl)c1C(=O)N[C@@H]1C(=O)N2[C@@H]1SC(C)(C)[C@@H]2C(=O)O | / | -0.4*
NC(=O)c1ncoc1-c1ccc(Cl)cc1Cl | / | 100
COc1cccc(C(CC(=O)c2ccc(Cl)cc2)C(C#N)C#N)c1 (stereo not given) | 2 | 51
C[C@H](NC(=O)c1cccc(C(F)(F)F)c1)c1nc2ccccc2[nH]1 | 11 | 86
COc1cccc(OC)c1/C(O)=C(\C#N)c1nc2ccccc2s1 | 1 | 1.4*
COc1ccc2nc(NC(=O)/C=C/c3cccs3)sc2c1 | 5 | /
CCOc1cc(/C=C2\C(=N)N3C(C)=CSC3=NC2=O)ccc1OCc1ccc2c(c1)OCO2 | 7 | 93
CC12CCC(C(=O)Nc3ccc(Cl)cn3)(CC1=O)C2(C)C (stereo not given) | 10 | 92
O=S(=O)(Nc1ccc(Cl)cc1OC(F)(F)F)C(F)(F)F | 19 | 9.5*
COc1cccc(CNc2ccc3c(c2)ncn3C2CCCCC2)c1 | 2 | 0.1*
